Most compounds without a hit are left out; they make up all but 2.3% or so of the library.
Abeta yeast res – A-beta toxicity reversal in yeast; yeast expressing A-beta42, growth rescue, OD600, 48 h; response scale: 0% DMSO, 100% iron-clioquinol control; Potency, µM (titrated, usually from 46.1 µM), hits mostly activators; 410,000 compounds, 0.063% hits; AID 1347071; also: nearly all actives have a fitted effect of over 55% in size
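Growth rescue measured by 600 nm absorbance after 48 h yeast culture at 30 C with compound. Values normalized between DMSO and an equimolar ferric chloride plus clioquinol control.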
CCT chaperon mod – modulators of cytosolic chaperonin (CCT/TRiC) activity. purified chaperonin ATPase assay, HTRF ADP detection, 30 min. activity change, % (concentration not given with the values), hits read low. 360,000 compounds, 0.3% hits; in the data active = activity change below about -30%
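We incubate TRiC, 40 or 20 nM final, with library compounds at 76 uM and 10 uM ATP for 30 min at 37 °C. ADP formed is detected with Transcreener HTRF reagents after 30 min at room temperature.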
FUS suppressor – suppressors of FUS proteinopathy in yeast; Potency, µM (titrated, usually from 76.6 µM), actives largely listed as activators; 390,000 compounds, 0.24% hits; S. cerevisiae FUS-expressing, growth rescue, OD600, 24 h; also: nearly all actives have a fitted effect of over 55% in size
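Restored growth of FUS-toxic S. cerevisiae, read as 600 nm absorbance after 24 h at 30C in galactose medium (starting OD 0.005). Controls CP55940 and DMSO.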
aSyn rescue – alpha-synuclein toxicity inhibition in yeast. 370,000 compounds, 0.14% hits. Yeast expressing alpha-synuclein, growth rescue, BacTiter-Glo, 24 h. Potency, µM (highest dose often 46.1 µM), hits mostly activators. AID 652106; also: nearly all actives have a fitted effect of over 65% in size
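Galactose-induced alpha-syn yeast (OD600=0.02, raffinose-pregrown) + pinned cpd, 24 hr, 30 deg C; growth by BacTiter-Glo luminescence. Growth restoration scores as activation.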
Mm-Cpn inhibitor – inhibitors of Methanococcus maripaludis chaperonin TRiC (MmCpn). Potency, µM (doses to about 76.9 µM), hits mostly inhibitors. AID 504842. purified Mm-Cpn ATPase, ADP Transcreener TR-FRET. 330,000 compounds, 0.031% hits; also: nearly all actives have a fitted effect of over 80% in size
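Inhibition of chaperonin ATP hydrolysis is measured as reduced ADP production, detected by competitive TR-FRET in which signal falls with ADP. Final enzyme 25 nM and ATP 10 uM, reacted 30 min at 37°C.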
TDP43 rescue – inhibitors of TDP-43 toxicity in yeast. 410,000 compounds, 1.8% hits. AID 652104. Potency, µM (highest dose often 46.1 µM), hits mostly activators. TDP-43 expressing yeast growth rescue, BacTiter-Glo, 24 h; also: nearly all actives have a fitted effect of over 50% in size
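Readout is BacTiter-Glo luminescence of cell growth, so inhibitors register as activators. TDP-43-expressing yeast at OD600=0.02 in galactose medium, after raffinose pregrowth to mid-log, were incubated with compound for 24 hr at 30 deg C.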
Of the large screens only hits and unclear results are named; the others gave an inactive call. Unless noted, calls follow the shape of the dose curve; as a rule, active = well fitted curve in the direction sought with a large enough effect; inconclusive = small, poorly fitted or top-dose-only effect, or another doubt; inactive = no such curve, though single readings can be large; an effect the other way counts as inactive or inconclusive.

CCCc1cc(=O)oc2cc3oc(C)c(C)c3cc12	none (no result: FUS suppressor)
COc1cc(/C=C/c2nc3ccccc3nc2/C=C/c2cc(OC)c(OC)c(OC)c2)cc(OC)c1OC	none (no result: Abeta yeast res, CCT chaperon mod, FUS suppressor, Mm-Cpn inhibitor, TDP43 rescue)
Cc1ccc(CNC(=O)c2ccc(-c3nc(CS(=O)c4ccccc4)c(C)o3)cc2)cc1 (stereo not given)	none (no result: CCT chaperon mod, aSyn rescue, Mm-Cpn inhibitor)
CCCCN1CC[C@H](C)Oc2cc(Br)ccc2S1(=O)=O	none (no result: Abeta yeast res, CCT chaperon mod, aSyn rescue, Mm-Cpn inhibitor, TDP43 rescue)
O=C(O)c1ccccc1-c1cc2ccccc2[nH]1	none (no result: Mm-Cpn inhibitor)
O=C(Cc1ccc(Cl)cc1)NO	none (no result: Abeta yeast res, CCT chaperon mod, FUS suppressor, Mm-Cpn inhibitor, TDP43 rescue)
Cc1cc(Nc2cccc(Cl)c2)nc2ccc(NC(=O)Cc3cccc(C(F)(F)F)c3)cc12	FUS suppressor inconclusive, TDP43 rescue 16µM (no result: CCT chaperon mod, aSyn rescue, Mm-Cpn inhibitor)
O=C(Oc1c(-c2ccccc2)c(=O)n2c3c(cccc13)CC2)c1cccc([N+](=O)[O-])c1	Abeta yeast res 14.1µM, aSyn rescue inconclusive
CCOC(=O)c1cccc(N2C(=O)c3ccccc3S2(=O)=O)c1	TDP43 rescue 11µM (no result: aSyn rescue)
COc1ccccc1NC(=O)Nc1nn(C)c2cccc(N(C)C)c12	FUS suppressor inconclusive, TDP43 rescue 20µM
Cc1[nH]c2c(Br)cccc2c1[C@H]1[C@@H](CC#N)C1(C)C	TDP43 rescue 22.4µM
CC(=O)N1CCN(c2cc(-c3ccccc3)nc3cc(-c4cccc(Cl)c4)nn23)CC1	TDP43 rescue 2.24µM (no result: Mm-Cpn inhibitor)
CC(C)c1ccc(N(C)C(=O)Cc2c(C(=O)O)n(C)c3ccccc23)cc1	TDP43 rescue 28µM
O=C(Nc1ccccc1C(F)(F)F)O[C@@H]1CC[C@@]23CCCN2C(=O)CCC[C@H]3C1	none (no result: Abeta yeast res, CCT chaperon mod, aSyn rescue, Mm-Cpn inhibitor, TDP43 rescue)
COc1ccc(Cl)cc1S(=O)(=O)NC(C)C(=O)NCc1ccncc1 (stereo not given)	CCT chaperon mod -66
Cc1ccccc1C1C(C#N)=C2N=C(N)c3c(sc4c3CCCCC4)N2C2=C1C(=O)CC(C)(C)C2 (stereo not given)	FUS suppressor 28µM
CCNC(=O)Nc1ccc2c(c1)C(=O)N(C)[C@H]1CC[C@@H](CC(=O)OC)O[C@H]1CO2	none (no result: Abeta yeast res, CCT chaperon mod, aSyn rescue, Mm-Cpn inhibitor, TDP43 rescue)
O=C(/C=C/c1ccc(Cl)cc1)N1CCN(c2c(Cl)cccc2[N+](=O)[O-])CC1	TDP43 rescue 11.2µM
Cc1ccc(CC2(C)C(=O)Nc3c(Cl)ccc(Cl)c32)cc1 (stereo not given)	aSyn rescue 18µM (no result: Mm-Cpn inhibitor)
O=C(c1ccccc1)N1CCN(C(=O)N2CCOCC2)CC1	none
Cn1ncc(Cl)c1C(=O)N1CCN(c2ccc(Cl)c(Cl)c2)CC1	FUS suppressor inconclusive, TDP43 rescue 13µM
COC(=O)C1CN(Cc2ccccc2)CCS(=O)(=O)N1Cc1cccc(Cl)c1 (stereo not given)	none (no result: Abeta yeast res, CCT chaperon mod, aSyn rescue, Mm-Cpn inhibitor, TDP43 rescue)
Cc1nn(CC(=O)N2CCN(c3ccccc3F)CC2)c(=O)c2cccn12	none (no result: CCT chaperon mod, aSyn rescue, Mm-Cpn inhibitor)
Cc1ccc(-c2nnc(-c3cccc(NC(=O)c4cccs4)c3)o2)cc1	CCT chaperon mod -44.3
FC(F)(F)c1ccnc(Sc2n[nH]c(C(F)(F)F)n2)c1	none
CN(c1ncnc(N)c1[N+](=O)[O-])C1CCCCC1	TDP43 rescue 13µM
O=[N+]([O-])c1nn(-c2ccc3c(c2)OCCO3)n(O)c1=NC1CCCC1	TDP43 rescue 5µM
CCOc1ccc(-n2c(SCC(=O)NN=Cc3ccc(C(=O)O)cc3)nnc2-c2cccnc2)cc1	none (no result: Abeta yeast res, CCT chaperon mod, aSyn rescue, Mm-Cpn inhibitor, TDP43 rescue)
O=C(c1ccc(Cl)cc1)N1CCC(O)(CSc2ccc(Cl)cc2)CC1	aSyn rescue inconclusive, TDP43 rescue 35µM
O=C1NN=C(c2ccc(Cl)cc2)CC1c1cccc(Br)c1 (stereo not given)	aSyn rescue inconclusive, TDP43 rescue 13µM
Cc1cc2c(=Cc3ccc(N(C)C)cc3)c3ccccc3n2[n+]1C	CCT chaperon mod -45 (no result: FUS suppressor, Mm-Cpn inhibitor)
Cc1csc2nc(-c3cccc(NC(=O)c4ccccc4Cl)c3)cn12	FUS suppressor inconclusive, TDP43 rescue 20µM (no result: CCT chaperon mod, Mm-Cpn inhibitor)
CC(C(=O)Nc1ccccc1)n1nnc2sc3c(c2c1=O)CCCC3 (stereo not given)	none (no result: CCT chaperon mod, aSyn rescue, Mm-Cpn inhibitor)

High-throughput results as filed in PubChem.
